40 compounds from PubChem BioAssay (NCI) can be followed below.

This is part of a sample that, as a whole, favours compounds with a hit. Of some 83,000 tested, about 20% had one in any assay.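 Cells were grown in 96-well plates and exposed to the test compound at a single concentration for 48 hours; results are reported as percent growth, with values below 10 considered active.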 Unmarked numbers belong to inactive results. Activity calls are given as the source filed them.

This assay concerns HCT-116 colon. The experiment in a line: NCI-60 one-dose screen, 48 h (100 = growth as untreated, 0 = no growth, -100 = all killed). The settings on record: 10 µM unless noted. Here is the method:
Growth inhibition of the HCT-116 human tumor cell line is measured as a screen for anti-cancer activity. Cells are grown in 96 well plates and exposed to the test compound for 48 hours. Compounds are tested at a single concentration, which is 10^-5 M for most compounds. The reported endpoint is percent growth (GI% or GIPRCNT), where numbers from 0 - 100% represent growth inhibition, and numbers from -100% - 0 represent cell death. For example, a value of 40 represents 60% growth inhibition. A value of 0 means no net growth occurred over the course of the experiment. A value of -40 indicates 40% of cells at the beginning of the experiment died by the end of the experiment. A value of -100 means all cells are dead at the end of the experiment.
NCI-60 Human Tumor Cell Lines Screen was performed using the standard one-dose NCI protocol, which is described in more detail at https://dtp.cancer.gov/discovery_development/nci-60/default.htm.
Compounds with GIPRCNT values below 10 were considered active. Activity score was based on GIPRCNT using the following formula: […]
Score is 0 for GIPRCNT values of 100 or above, 50 for GIPRCNT values of 0, and 100 for GIPRCNT values of -100.
Take `COc1cc2nccc(Oc3ccc(NC(=O)C4(C(=O)Nc5ccc(F)cc5)CC4)cc3)c2cc1O`: the growth was 52%. Consider `CCCCCCCCCCCC1=NC(C)(C)CN1C(C)(C)CO`, for which the growth was 8.08% (active).

On to `CCCCCCCCCCC(C(O)c1ccccc1)N1CCCCC1` (stereo not given), for which the growth is 14.7%.

With `Cc1ccc(NC(=O)Cn2nncc2CN2C(=O)CSC2=O)cc1C`, the growth was 102%. As for `C=CCn1c(C)nc2cc(Nc3nc(N4CCOCC4)nc4nc[nH]c34)ccc21`, the growth is 91.4%.

Regarding `O=c1[nH]c2cc(Cl)c(Cl)cc2o1`, the growth is 98.9%. For `Oc1[nH]c2ccccc2c1/C=c1/ccc2c(c1)N=C(c1ccc(C(F)(F)F)cc1)N=2` the value was 39.5%; for `C[C@]12CCc3nc(Nc4ccc(O)cc4)sc3C1=CC[C@@H]1[C@@H]2CC[C@]2(C)/C(=N/NC(N)=S)CC[C@@H]12`, -81% (active); for `COc1ccc(/C(=C\c2cc(OC)c(OC)c(OC)c2)C(=O)Nc2nc3ccc(Cl)cc3s2)cc1`, 86.8%. As for `O=c1c2sc3ccccc3c2nnn1-c1ccc(F)c(Cl)c1`, the growth was 19.9%. In the case of `CNC(=O)c1cc(Oc2ccc(NC(=O)c3nc(S(C)(=O)=O)sc3-c3ccc(F)cc3)cc2)ccn1`, the growth was 85.3%. The value for `COc1ccc(/C(=C\c2cc(OC)c(OC)c(OC)c2)C(=O)N2CCN(c3ccccc3)CC2)cc1O` was 106%; that for `Cc1cc(C)c(C#N)c(SCC(=O)c2sc3c(C#N)c(C)cc(C)[n+]3c2[O-])n1` was 16.8%; that for `COc1ccc(C2CC(c3cccc(Nc4ccnc5cc(Cl)ccc45)c3)=NN2c2ccccc2)cc1` (stereo not given) was 65.5%.

For `Oc1c(-c2cc(C(F)(F)F)[nH]n2)cc(Cl)c(OCc2ccc(Cl)cc2)c1-c1ccc(Cl)c(C(F)(F)F)c1`, the growth is -23.8% (active). On to `O=C1Cc2c([nH]c3ccc([N+](=O)[O-])cc23)-c2ccccc2N1`, for which the growth was 4.3% (active). For `COc1c(-c2cc(-c3ccc(C)o3)[nH]c(=O)n2)c(O)cc2occc12` the value was 42.8%. On to `O=C(Cc1ccc(Nc2ccnc(C(F)(F)F)c2)cc1)N/N=C/c1ccccc1O`, for which the growth was 16.1%. With `COc1cccc(/C=N/N=C(N)N)c1`, the growth was 99.9%.

On to `C=CCn1c(SCC(=O)Nc2ccc(C(=O)/C=C/c3ccc(Cl)cc3)cc2)nnc1-c1ccc(Cl)cc1`, for which the growth is -17.8% (active).

In the case of `CCOC(C)(c1ccc(Cl)cc1)C1CCNCC1` (stereo not given), the growth is 97.8%. The value for `CCOC(=O)C(Nc1ccccc1)C(=O)OCC` was 101%. For `C1=C\CCCCN2CC[C@H]3[C@H](CCCC/C=C\CCCN4C[C@@H](CCCCC/1)C[C@@H]3C4)C2` the value was 43.6%.

With `COc1ccc(C(=O)c2c(N)nc3n2CCCC3)cc1OC`, the growth was 91.9%. As to `O=c1cc(-c2ccc3c(c2)OCCO3)oc2cc(Cl)ccc12`, the growth was -1.49% (active). The value for `CC(C)OC(=O)c1ccc([N+](=O)[O-])cc1` was 110%; that for `Nc1cc2nc3ccccc3oc-2cc1=O` was 45.1%. `Cc1cc(C)c([O-])c(CN(C)CCN(C)Cc2cc(C)cc(C)c2[O-])c1.O=C([O-])c1cccc(C(=O)[O-])n1.[Ti+4]`: the growth was 4.86% (active). For `COc1cc(NC(C)CCCN)c2ncccc2c1Oc1ccc(Cl)cc1` (stereo not given) the value was 58.3%; for `C=CCOc1c(Br)cc(Br)cc1Br`, 54.5%; for `N[C@@H](CO)C(=O)O`, 103%. `Cc1[nH]n(C(=O)c2ccncc2)c(=O)c1N=Nc1ccc(O)c(C(=O)O)c1`: the growth is 75.3%.

For the compound `CN1CCN(Cc2ccc(NC(=O)c3cccc(C#Cc4cnc(N)c5ncccc45)c3F)cc2C(F)(F)F)CC1`, the growth was -67.5% (active).

Consider `O=C1OCC2=C1C(c1ccc(Cl)c(Cl)c1)c1cc3c(cc1N2CCO)CCC3` (stereo not given), for which the growth was 18.3%.

Take `COc1cc2c(cc1I)-c1c(cc(OC)c(OC)c1OC)CC[C@@H]2NC(C)=O`: the growth was 6.59% (active). The value for `COc1cccc2nc(Nc3cccc(NC(=O)c4cc(N5CCOCC5)cc(C(F)(F)F)c4)c3)ccc12` was 41.9%.

Regarding `O=C(CSc1ccc(Cl)cc1)Nc1ccc(-c2nc3ccccc3s2)c(Cl)c1`, the growth was 19.7%. The value for `COc1cc2cc(C(=O)Nc3ccccc3)c(N)nc2cc1OC` was -80.2% (active); that for `COc1ccc(C(=O)/C=C/c2cn(-c3ccccc3)nc2-c2cccc(Nc3ccnc4cc(Cl)ccc34)c2)cc1` was 91.9%; that for `CCCCNCC(O)c1cc2c(Cl)cc(Cl)cc2c2cc(C(F)(F)F)ccc12` (stereo not given) was -91.7% (active).
